Values joined by “and” are separate entries in the source; they are usually repeats but may differ in a detail not shown here. Equal entries are not always repeated. Active and inactive are the calls of the source. Unless noted, no rule for the calls is given here.
Assays:
[1] = compounds altering viability of human ES cells (AID 493140); settings: human embryonic stem cell survival screen; stronger effect = higher value;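 also: cells exposed to compounds for four days before counting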
[2] = stimulators of insulin release from INS-1E, primary screen, cell-based, 5 mM glucose, NPC library (AID 1117329;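 active = compound raises insulin release from rat beta cells at 5 mM glucose, no numeric limit stated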); settings: rat INS-1E insulin secretion, at 10 µM, stronger effect = higher value
[3] = growth inhibition of GSK3B-pretreated HCT116 cells – cell-based, CellTiter-Glo, 0.2 to 20 µM (AID 1117336;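 active = compounds lowering colon cancer cell viability after pretreatment blocking the GSK3B kinase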); settings: HCT116 viability after GSK3B inhibitor, at 20 µM, stronger effect = higher value
[4] = inhibition of endothelial tube formation, primary screen, imaging, VEGF stimulated, CD31 staining, tube area, NPC library (AID 1117340;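 active = compound that reduces growth-factor-driven endothelial tube area in a mixed cell culture, no cutoff stated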); settings: VEGF-stimulated ADSC/ECFC co-culture, at 10 µM, stronger effect = higher value
[5] = GLP1 release stimulators, primary, NCI-H716, NPC library (AID 1117341;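 active = compound raises GLP1 secretion from the human gut endocrine cells, with no numeric limit stated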); settings: NCI-H716 cells, at 10 µM, stronger effect = higher value
[6] = HCT116 colon cancer cell growth inhibition, primary screen, CellTiter-Glo luminescence, NPC library (AID 1117342;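 active = compounds that lower survival of HCT116 colon cancer cells in the luminescence readout, no numeric limit stated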); settings: at 20 µM (top of the series)
[7] = reduced SW480 viability measured with CellTiter-Glo, NPC library, primary (AID 1117343;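 active = compounds that lower viability of the colon cancer cells in the luminescence readout, with no numeric limit stated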); settings: CellTiter-Glo luminescence; at 20 µM (top of the series) unless noted
[8] = NPC library primary testing for decreased DLD-1 cell viability via CellTiter-Glo (AID 1117346;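 active = compounds that lower survival of DLD-1 colon cancer cells in the luminescence readout, no cutoff given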); settings: DLD-1 viability, CellTiter-Glo luminescence; at 20 µM (top of the series)
[9] = molecular target: 6-phosphogluconate dehydrogenase, decarboxylating (Homo sapiens) (UniProt P52209); test: inhibition of human phosphogluconate dehydrogenase – biochemical, recombinant enzyme, NADPH absorbance, primary screen (AID 1159550;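 active = at least 20% inhibition of 6-phosphogluconate dehydrogenase activity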); settings: recombinant 6PGD, NADPH absorbance 341 nm; at 10 µM; stronger effect = higher value
Sequence of 6-phosphogluconate dehydrogenase, decarboxylating (Homo sapiens) (P52209 whole entry, looked up): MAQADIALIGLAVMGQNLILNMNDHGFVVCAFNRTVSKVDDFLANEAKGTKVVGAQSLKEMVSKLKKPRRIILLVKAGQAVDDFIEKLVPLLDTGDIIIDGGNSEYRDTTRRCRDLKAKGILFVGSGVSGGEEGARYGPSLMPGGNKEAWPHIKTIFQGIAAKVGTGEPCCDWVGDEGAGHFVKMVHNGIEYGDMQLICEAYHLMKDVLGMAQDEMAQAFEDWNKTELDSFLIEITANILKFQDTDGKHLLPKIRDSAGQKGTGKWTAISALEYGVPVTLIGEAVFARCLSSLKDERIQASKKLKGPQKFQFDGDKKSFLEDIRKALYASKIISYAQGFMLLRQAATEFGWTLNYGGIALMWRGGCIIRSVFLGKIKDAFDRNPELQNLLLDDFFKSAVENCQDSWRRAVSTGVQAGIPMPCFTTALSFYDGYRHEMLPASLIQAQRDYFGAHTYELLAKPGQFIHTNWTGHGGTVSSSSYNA

[10] = modulation of C. elegans fzo-1 (AID 1259413);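 also: fzo-1 mutant C. elegans worms in liquid wells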; settings: C. elegans fzo-1 modulator screen, mean read-out; stronger effect = higher value
[11] = EMT-state selective cytotoxicity in co-culture – imaging, PC-3E GFP, TEM4-18 mCherry, primary screen (AID 1345086;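 active = compounds killing one labelled cell type while sparing the other, by normalised counts and ratio limits, not self-fluorescent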;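 as to all read-outs here: cells exposed to compound for 72 h before imaging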;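 as to red/green cell ratio (normalised): normalised mesenchymal count divided by normalised epithelial count so high means epithelial killing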); settings: PC-3E GFP / TEM4-18 mCherry co-culture, imaging cell counts, at 1 µM; for red/green cell ratio (normalised): actives lie on both sides, counts scaled to control wells, 1 = unselective
[12] = MELAS cybrid and Rieske KO viability enhancers – cell-based, MELAS cybrids, Rieske KO mouse fibroblasts, CellTiter-Glo, primary screen (AID 1508586;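 active = mean z-score across replicates of 1.96 or higher in either the MELAS or the Rieske mutant cell line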;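 also: z relative to plate mean and SD of compound and empty wells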); settings: low glucose
[13] = molecular target: NAD(+) hydrolase SARM1 (Homo sapiens) (UniProt Q6SZW1); test: blocking NAD cleavage by SARM1 SAM-TIR – cell lysate, NAD-Glo luminescence (AID 1508614;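 active = compound whose remaining NAD level is above about 45 nM, limit read from the data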;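 also: higher remaining NAD means stronger inhibition of SARM1 NADase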); settings: SAM-TIR HEK293T lysate NADase, at 1 µM, stronger effect = higher value
Sequence of NAD(+) hydrolase SARM1 (Homo sapiens) (Q6SZW1 whole entry, looked up, the tested form may be a part): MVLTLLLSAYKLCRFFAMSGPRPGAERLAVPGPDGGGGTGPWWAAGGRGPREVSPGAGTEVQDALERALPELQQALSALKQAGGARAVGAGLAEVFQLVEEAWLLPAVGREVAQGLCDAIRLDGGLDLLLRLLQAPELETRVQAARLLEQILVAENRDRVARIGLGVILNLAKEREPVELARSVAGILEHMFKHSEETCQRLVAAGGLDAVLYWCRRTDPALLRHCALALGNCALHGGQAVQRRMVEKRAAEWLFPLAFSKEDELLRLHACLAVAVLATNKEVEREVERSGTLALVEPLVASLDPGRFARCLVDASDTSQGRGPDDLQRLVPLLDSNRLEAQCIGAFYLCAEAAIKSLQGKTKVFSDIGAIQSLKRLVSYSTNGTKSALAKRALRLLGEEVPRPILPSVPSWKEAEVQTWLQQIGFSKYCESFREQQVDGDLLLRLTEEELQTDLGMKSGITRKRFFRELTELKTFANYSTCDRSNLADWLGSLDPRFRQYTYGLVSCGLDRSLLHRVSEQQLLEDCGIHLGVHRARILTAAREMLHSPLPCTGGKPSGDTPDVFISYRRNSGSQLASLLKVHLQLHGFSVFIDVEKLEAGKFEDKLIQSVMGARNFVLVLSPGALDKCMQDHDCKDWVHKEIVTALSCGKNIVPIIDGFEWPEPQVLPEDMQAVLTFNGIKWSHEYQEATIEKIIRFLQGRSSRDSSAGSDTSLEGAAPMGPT

[14] = molecular target: Mitogen-activated protein kinase 7 (Homo sapiens) (UniProt Q13164); test: Gal4-ERK5 driven luciferase induction – cell-based, HTS, primary screen (AID 1508626;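 active = luciferase signal above three times the same-plate solvent-only control wells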;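 also: luciferase driven by Gal4-ERK5 fusion binding five Gal4 sites before minimal TATA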); settings: HeLa Gal4-ERK5 transactivation, 18 h, at 5 µM, stronger effect = higher value
Sequence of Mitogen-activated protein kinase 7 (Homo sapiens) (Q13164 whole entry, looked up, the tested form may be a part): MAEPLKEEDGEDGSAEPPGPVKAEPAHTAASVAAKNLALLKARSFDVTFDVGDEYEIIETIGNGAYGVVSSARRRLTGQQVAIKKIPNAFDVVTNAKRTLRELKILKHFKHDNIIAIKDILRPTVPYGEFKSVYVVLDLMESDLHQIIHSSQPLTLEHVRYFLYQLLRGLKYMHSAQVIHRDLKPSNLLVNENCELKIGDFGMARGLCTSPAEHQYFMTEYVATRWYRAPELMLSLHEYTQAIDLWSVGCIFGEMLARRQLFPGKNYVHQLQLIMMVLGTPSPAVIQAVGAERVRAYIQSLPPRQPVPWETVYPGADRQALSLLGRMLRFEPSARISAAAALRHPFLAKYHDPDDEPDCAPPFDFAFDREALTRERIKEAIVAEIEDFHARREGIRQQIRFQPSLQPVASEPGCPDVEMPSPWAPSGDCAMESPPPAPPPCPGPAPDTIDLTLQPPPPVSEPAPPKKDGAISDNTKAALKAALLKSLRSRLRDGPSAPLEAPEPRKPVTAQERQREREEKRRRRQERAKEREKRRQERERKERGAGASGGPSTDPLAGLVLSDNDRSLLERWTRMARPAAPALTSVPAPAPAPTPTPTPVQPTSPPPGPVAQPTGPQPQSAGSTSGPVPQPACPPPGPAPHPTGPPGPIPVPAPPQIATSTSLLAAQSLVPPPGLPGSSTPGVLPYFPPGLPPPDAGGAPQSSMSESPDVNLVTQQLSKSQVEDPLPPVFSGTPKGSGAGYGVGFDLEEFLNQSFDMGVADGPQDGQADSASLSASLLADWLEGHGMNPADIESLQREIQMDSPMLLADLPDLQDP

[15] = Wnt pathway potentiators raising nuclear beta-catenin – imaging, WNT3A-conditioned medium, mouse C2C12, NPC library, primary screen (AID 1117326; in the data active = nuclear beta-catenin stimulation mostly above about 4.2%, no sharp cut-off; inactive = mostly below about 10%); settings: stronger effect = higher value
[16] = viability loss with induced miR-34 in A549 – imaging, A549 dox-inducible miR-34, nuclei and caspase counts, primary screen (AID 1347080;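 active = compounds whose cell count with miR-34 switched on is under 0.7 times the count with it off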); settings: A549 miR-34 inducible, Hoechst nuclei count, 48 h
[17] = galactose survival enhancers in mitochondrial complex I cybrids – cell-based, galactose medium, ATP luminescence, primary screen (AID 1645843;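 active = z-score of at least 1.8 in each of two replicates, scored against plate mean and spread of sample wells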;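 also: positive z means more ATP and so rescue of galactose-driven cybrid death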); settings: complex I mutant cybrid cells, 72 h, stronger effect = higher value
[18] = measured here: epithelial PC-3E GFP cell survival
[19] = measured here: mesenchymal TEM4-18 mCherry cell survival
[20] = MELAS cybrid survival, CellTiter-Glo 48 h, stronger effect = higher value
[21] = Rieske KO mouse fibroblast survival, CellTiter-Glo 72 h

COC(=O)C1=C(C)NC(C)=C(C(=O)OC)C1c1ccccc1[N+](=O)[O-]
1.03: normalised cell number [11, 18]
inactive: survival [1] 26.5 | insulin secretion stimulation [2] 11.4% | tube area decrease [4] 1.2% | GLP1 secretion stimulation [5] 4.4% | inhibition [9] -13.6% | mean signal [10] 242 | red/green cell ratio (normalised) [11] 0.87 | z-score [12, 20] -0.44 and 1.42 and -0.699 | remaining NAD [13] 10 nM | luciferase signal [14] 52 AU
0.0615 and 0.566 and -0.497: z-score [12, 21]
active: viability decrease [3] 77.9% | inhibition of viability [6] 58.7% | viability decrease (inhibition) [7] 136% | viability decrease (inhibition) [8] 93.1%
0.9: normalised cell number [11, 19]

CCO[C@H](Cc1ccc(OCCc2ccc(OS(C)(=O)=O)cc2)cc1)C(=O)O
7.6%: nuclear beta-catenin stimulation ([15]; stimulation, at 2 µM)
inactive: nuclear beta-catenin stimulation ([15]; at 10 µM) 1.2% | viability decrease [3] 8.6% | inhibition of viability [6] -7.7% | viability decrease (inhibition) [7] -5.9% | viability decrease (inhibition) [8] -11.3%

COCCOCC(OC)OC
10.8%: nuclear beta-catenin stimulation ([15]; stimulation, at 2 µM)
inactive: nuclear beta-catenin stimulation ([15]; at 10 µM) 1.2% | viability decrease [3] 0.6% | inhibition of viability [6] 12.5% | viability decrease (inhibition) [7] -8.8% | viability decrease (inhibition) [8] 6.9%

CN1C(=O)CC[C@H]1c1cccnc1
1.13: normalised cell number [11, 18]
1.81 and 1.06 and 0.497: fold change ([16]; measured here: relative caspase fold change +Dox/-Dox)
5.5%: nuclear beta-catenin stimulation ([15]; stimulation, at 2 µM)
1.23: normalised cell number [11, 19]
10100 and 7880 and 10300: cell count ([16]; measured here: total cells with miR-34 induction, stronger effect = lower value)
10100 and 8480 and 11900: cell count ([16]; measured here: total cells without miR-34 induction)
inactive: survival [1] 19.8 | nuclear beta-catenin stimulation ([15]; at 10 µM) -1.4% | viability decrease [3] 22.7% | inhibition of viability [6] 12.8% | viability decrease (inhibition) [7] -3% | viability decrease (inhibition) [8] 14.2% | inhibition [9] 7.9% | mean signal [10] 242 | red/green cell ratio (normalised) [11] 1.08 | fold change ([16]; stronger effect = lower value, cell number ratio, induced over uninduced) 1 and 0.929 and 0.864 | remaining NAD [13] 22 nM | luciferase signal [14] 64 AU | z-score [17] 0.48

COC(=O)C1=C(C)NC(C)=C(C(=O)OCCN(C)Cc2ccccc2)C1c1cccc([N+](=O)[O-])c1 (stereo unspecified)
0.89: normalised cell number [11, 19]
-0.154 and -0.712 and 0.12: z-score [12, 21]
active: viability decrease [3] 91.4% | inhibition of viability [6] 104% | viability decrease (inhibition) [7] 126% | viability decrease (inhibition) [8] 84.9%
1.09: normalised cell number [11, 18]
inactive: survival [1] 2.33 | insulin secretion stimulation [2] 2.9% | tube area decrease [4] 14.2% | GLP1 secretion stimulation [5] -2.4% | inhibition [9] -13.8% | mean signal [10] 246 | red/green cell ratio (normalised) [11] 0.81 | z-score [12, 20] -0.48 and -0.0308 and 0.219 | remaining NAD [13] 10 nM | luciferase signal [14] 48 AU | z-score [17] -1.29 and -1.5 and 0.665

Reference: PubChem BioAssay
